Molecules are shown by their SMILES. About 1,700 (3.3%) of roughly 52,000 compounds were called active. The sample holds actives, similar compounds and a random draw of the others, so the mix is not that of the screen. Cut-off read from the data, not from the text of the source: active = survival mostly below about 52% (no sharp cut-off); inactive = mostly above about 56%.

The experiment deals with Wild type. The experiment in a line: S. aureus survival, RN4220 and DeltatarO strains – OD600, teichoic acid synthesis inhibitors, primary screen (AID 463173). The conditions noted are these: S. aureus RN4220 wild type/DeltatarO growth, OD600, 18 h, stronger effect = lower value, screened at 18.75 µg/mL (by protocol).
As to `O=C(CCCn1c(=O)c2cccn2c2ccccc21)NCc1ccccc1Br`, the survival was 55% (inactive).
The value for `Cc1cc(O)c(C(c2ccccc2)N2CCCCC2)c(=O)n1Cc1ccco1` (stereo not drawn) was 77% (inactive); that for `COc1ccc(CCC(=O)NCc2ccc3c(c2)CCN3C(=O)c2ccc(Cl)cc2)cc1` was 80% (inactive).
The value for `CC(C)(C)c1ccc(Cn2c(Cc3ccccc3)nc3ccccc32)cc1` was -1% (active).
The value for `Cc1ccc(S(=O)(=O)NCC(c2ccc(N(C)C)cc2)N2CCCC2)cc1` (stereo not drawn) was 88% (inactive); that for `CCn1cc(S(=O)(=O)c2ccccc2)c(=O)c2cc(F)c(F)cc21` was 82% (inactive).
As for `Cc1ccc(C)c(NC(=O)CSc2nc3c([nH]c4ccccc43)c(=O)n2-c2ccc(F)cc2)c1`, the survival is 0% (active).
As to `O=C(NCCCN1CCN(c2ccc(F)cc2)CC1)Nc1ccc(Cl)cc1`, the survival was 64% (inactive).
On to `Cc1ccc2nc(-c3ccc(O)cc3)c(Nc3ccc(Cl)cc3)n2c1`, for which the survival was 69% (inactive).
For `Cc1ccccc1NC(=O)c1ccccc1NC(=O)c1ccccc1F`, the survival was 89% (inactive).
In the case of `CCc1ccc(CNC(=O)C2COc3ccc(OC)cc3C2)cc1` (stereo not drawn) it was 93% (inactive).
In the case of `Cc1ccc(Nc2c3c(nc4nc(-c5cccs5)nn24)CCCC3)cc1F` it was -3% (active); in that of `Cc1cc(-n2c(C)nc3ccccc3c2=O)ccc1NC(=O)c1cccc([N+](=O)[O-])c1C`, -2% (active).
Regarding `Cc1cccc(Nc2nc3nonc3nc2N/N=C\c2cccs2)c1C`, the survival is 96% (inactive).
The value for `COc1cccc(-c2cc(C(=O)NCc3ccc(F)cc3)no2)c1` was 71% (inactive); that for `O=C(NCC1CCN(Cc2ccccc2F)CC1)Nc1ccc(F)c(Cl)c1` was 73% (inactive).
The value for `Cc1cccc(CS(=O)(=O)c2ncc(Cl)c(C(=O)NCc3ccccc3)n2)c1` was 27% (inactive).
The value for `CC(C)C(=O)N1CCN(c2ccc(NC(=O)c3ccccc3)cc2)CC1` was 95% (inactive); that for `CCc1ccc(NC(=O)c2oc3c(c2C)-c2[nH]ncc2CC3)cc1` was 59% (inactive).
Turning to `COc1cccc(Cc2nc3ccccc3nc2SCC(=O)Nc2cc(OC)ccc2OC)c1`, the survival was 60% (inactive).
As for `CCOc1ccc(S(=O)(=O)c2cc3cccc(OCC)c3oc2=O)cc1`, the survival was 81% (inactive).
The value for `CCS(=O)(=O)Nc1ccc(-c2cn3c(C)csc3n2)cc1` was 78% (inactive); that for `COc1ccc(C)c(N2C(=O)CC(N3CCN(c4ccc(F)cc4)CC3)C2=O)c1` (stereo not drawn) was 109% (inactive).
In the case of `Cc1ccc(NC(=O)Cn2c(=O)n(CCC(=O)N3CCc4ccccc4C3)c(=O)c3ccccc32)c(C)c1` it was 79% (inactive).
Consider `CCOc1ccc(CCNC(c2nnc(-c3ccccc3)o2)c2ccccc2Cl)cc1OCC` (stereo not drawn), for which the survival was 4% (active).
In the case of `Cc1cc(C)cc(Oc2nc3c(C)cccn3c(=O)c2/C=C(\C#N)c2nc3ccccc3[nH]2)c1` it was 69% (inactive); in that of `Cc1ccccc1Cn1c(C)c(CNCCCc2ccccc2)c(C(=O)O)c1C`, 98% (inactive).
The value for `CCc1ccc(C2c3c(-c4ccccc4O)n[nH]c3C(=O)N2Cc2cccnc2)cc1` (stereo not drawn) was 71% (inactive); that for `O=C(Nc1nnc(S(=O)(=O)N2CCc3ccccc32)s1)c1ccccc1Cl` was 23% (inactive).
The value for `O=C(CSC1=Nc2ccccc2C2=NC(CC(=O)NC3CCCCC3)C(=O)N12)Nc1ccc(F)cc1` (stereo not drawn) was 71% (inactive); that for `Cc1ccc(Cl)cc1NC(=O)COCc1cc(-c2ccco2)on1` was 77% (inactive).
`O=C(NCc1ccc2c(c1)CCN2C(=O)c1ccc(Cl)cc1)c1cccc(F)c1`: the survival is 55% (inactive).
Turning to `Cc1ccc(-n2c(=O)c3cccnc3n2CC(=O)Nc2ccc(C)cc2Cl)cc1`, the survival is 113% (inactive).
The value for `CCOCCc1nn2c(=O)cc(COC(=O)c3ccc(NC(=O)c4ccc(F)cc4)cc3)nc2s1` was 0% (active).
In the case of `O=C(NCc1ccc2c(c1)CCN2C(=O)c1ccc(F)cc1)c1cc2ccccc2[nH]1` it was 99% (inactive).
In the case of `CC(C)NC(=O)CCC(=O)N1Cc2ccccc2Oc2ncccc21` it was -2% (active); in that of `Cc1ccc(C(C)C)c(OCC(=O)Nc2cccc(-c3nc4ncccc4o3)c2)c1`, 2% (active); in that of `CCn1c(C(=O)NCc2ccccc2)cc2sc(Cl)cc21`, 2% (active).
On to `COc1ccc(C2c3c(n(C)c4ccccc34)C(=O)N2CC(=O)Nc2ccc(F)cc2)cc1` (stereo not drawn), for which the survival was 81% (inactive).
In the case of `COC(=O)c1c(NC(=O)c2ccc(OC)cc2OC)sc2c1CCCCC2` it was 56% (inactive).
In the case of `Cc1ccc(OCc2nc(C#N)c(NCCc3ccccc3)o2)cc1` it was -1% (active).
In the case of `Cc1ccccc1CCNC(=O)c1cc2ccccn2n1` it was 84% (inactive).
In the case of `Cc1ccc(C(=O)N2CCC(C(N)=O)CC2)cc1NC(=O)c1nsc2ccccc12`, the survival is 72% (inactive).
In the case of `CCOCCCn1c(SCC(=O)NCc2ccccc2)nc2c(sc3ccccc32)c1=O` it was -6% (active).
The value for `Cc1cccc(-c2nc(SCCCOc3ccccc3Cl)n3[nH]c(=O)cc3n2)c1` was 65% (inactive).
The value for `CCn1nc(C)c2c(-c3ccccc3)cc(=O)n(C(C)C(=O)Nc3ccc(OC)c(OC)c3)c21` (stereo not drawn) was 59% (inactive).
As to `COc1ccccc1NS(=O)(=O)c1cn(C)c(C)n1`, the survival was 10% (active).
In the case of `O=C(Nc1cc(-c2ccc(F)c(F)c2)no1)c1ccccc1F` it was 92% (inactive); in that of `COc1cccc(-n2c(=O)c3c(C)c(C(=O)N(C)C)sc3n(Cc3ccc(F)cc3Cl)c2=O)c1`, 83% (inactive).
The value for `O=C(CCN1CCCCC1)Nc1ccccc1` was 110% (inactive); that for `CCc1cccc(NC(=O)CN(C)S(=O)(=O)c2ccc3c(c2)CCCN3C(C)=O)c1` was 83% (inactive).
With `COc1ccc(-c2nc3ccccc3n3c(-c4ccccc4)c4c(=O)n(C)c(=O)n(C)c4c23)cc1`, the survival was 80% (inactive).
In the case of `Cc1c(Cl)cccc1NC(=O)CC(c1ccc(F)cc1)N1Cc2ccccc2C1=O` (stereo not drawn) it was 10% (active); in that of `COc1ccc(-c2nc3ccccc3o2)cc1NC(=O)C(C)(C)Oc1ccc(Br)cc1`, 0% (active).
The value for `CC(C)(C)OC(=O)N1CCC(c2c(C(=O)N3CCN(c4ncccn4)CC3)cnn2-c2ccccc2)CC1` was 87% (inactive); that for `O=C(Nc1ccc(Br)cc1)Nc1nc2c(s1)CCCCCC2` was 82% (inactive).
With `CCOC(=O)c1[nH]c(C)c(CCC(=O)NCc2cccc(C)c2)c1C`, the survival is 105% (inactive).
In the case of `COC(=O)c1ccccc1NC(=O)c1nc(-c2ccc(C)cc2)n2c1CCCCC2` it was 86% (inactive).
The value for `COc1cccc(NC(=O)CCc2nc3c(C)nn(-c4ccc(C)cc4)c3n(C)c2=O)c1` was 72% (inactive).
In the case of `CCn1c2c(c(=O)n3ncc(C(=O)Nc4ccc(C(=O)OC)cc4)c13)CN(Cc1ccc(OC)cc1)CC2` it was 55% (inactive).
`Cc1cccc(C(=O)NNc2ncnc3c2cnn3-c2ccc(C)cc2C)c1`: the survival is 124% (inactive).
In the case of `O=C(CSc1nc(-c2ccco2)nc2cc(=O)[nH]n12)Nc1ccc(F)cc1` it was 65% (inactive).
In the case of `CCOC(=O)c1ccc(NS(=O)(=O)c2cc(Br)cc3c2N(C(C)=O)C(C)C3)cc1` (stereo not drawn) it was 83% (inactive); in that of `O=C(Nc1ccccc1C(F)(F)F)C1CCN(S(=O)(=O)c2ccccc2)CC1`, 72% (inactive); in that of `COc1cc(C2CC(=O)Nc3c2c(=O)[nH]c2ncnn32)ccc1O` (stereo not drawn), 77% (inactive).
The value for `Cc1cccc(CNC(=O)c2cnc3c(-c4cccc(C)c4)c(C)nn3c2C)c1` was -1% (active).
Turning to `CCOC(=O)c1c(NC(=O)C(C)Oc2ccccc2F)sc(C(C)=O)c1C` (stereo not drawn), the survival was 65% (inactive).
With `CCOC(=O)c1c(S(=O)(=O)N2CCC(C(=O)Nc3cccc(C#N)c3)CC2)c(C)n(C)c1C`, the survival was 115% (inactive).
For `Cc1ccc(C2CCN(C(=O)Nc3ccc(Cl)cc3)C2)cc1` (stereo not drawn), the survival was 71% (inactive).
In the case of `Cc1ccc(Nc2c(-c3ccccc3O)nc3ccc(Br)cn23)cc1` it was 101% (inactive).
In the case of `Cc1ccc(-n2nnnc2CNC(=O)c2cc(C(F)(F)F)cc(C(F)(F)F)c2)cc1C` it was -3% (active).
The value for `Cc1nn(-c2ccccc2)c2sc(C(=O)Nc3ccccc3Br)cc12` was 7% (active); that for `N=c1nc(SCCC(=O)O)ss1` was 112% (inactive).
In the case of `Cc1cccc(N2CCN(C(=O)c3ccc4nc(N5CCC(C)CC5)sc4c3)CC2)c1C`, the survival is 1% (active).
The value for `CCOc1cccc2sc(NC(=O)c3ccc(S(=O)(=O)N4CCCCC4C)cc3)nc12` (stereo not drawn) was 10% (active); that for `Cn1cc(S(=O)(=O)N2CCCCC2)cc1C(=O)N1CCN(c2ccc(F)cc2)CC1` was 65% (inactive).
The value for `CC1CCN(S(=O)(=O)c2ccc3c(c2)oc(=O)n3CC(=O)O)CC1` was -3% (active); that for `CCOc1ccc(NC(=O)c2cnn3c2NC(c2ccccc2)=CC3c2cccc(OC)c2OC)cc1` (stereo not drawn) was 85% (inactive); that for `CSc1ncc(C(=O)NCc2ccc(F)cc2)c(-c2ccccc2)n1` was 87% (inactive).
In the case of `CN(C(=O)CSc1nc(C2CCCC2)nc2c1c(=O)n(C)c(=O)n2C)c1ccccc1` it was 128% (inactive).
Regarding `O=C(Nc1ccc2oc(=O)ccc2c1)c1cccc(F)c1`, the survival was 106% (inactive).
In the case of `Fc1ccc(-n2nc(-c3ccccc3)c3cnc4ccccc4c32)cc1Cl` it was 138% (inactive); in that of `CCN(CC)C(=O)c1cc(-c2ccc(Cl)cc2)on1`, 51% (inactive); in that of `COc1ccc(-c2cc(C(=O)Nc3sc4c(c3C#N)CCCC4)no2)cc1OC`, 80% (inactive).
In the case of `COc1ccc(CNC(=O)c2ccc3c(c2)N(Cc2ccc(C)cc2)CCS3)cc1` it was 93% (inactive); in that of `O=C(Nc1ccc(F)cc1)[C@H](Cc1ccccc1)N1Cc2ccccc2C1=O`, 91% (inactive).
In the case of `CCOC(=O)c1c(S(=O)(=O)NCC(=O)N2CCN(c3ccccc3)CC2)c(C)n(C)c1C` it was 112% (inactive); in that of `Cc1nn(-c2ccccc2)c(OC(=O)C(C)C)c1Sc1ccc(Cl)cc1`, 39% (inactive); in that of `COc1ccccc1CCNC(=O)C(C)Sc1nc(-c2ccccc2)cc(C(F)(F)F)n1` (stereo not drawn), 53% (inactive).
As for `CCOC(=O)C1CCN(C(=O)c2ccc3c(c2)N=C(CC)c2cc(C)ccc2S3)CC1`, the survival was 29% (inactive).
Take `Cc1cc(C)nc(Nc2nc3ccccc3s2)n1`: the survival was 109% (inactive).
The value for `COc1ccc(C)cc1NC(=O)NCc1cccn1Cc1ccccc1` was 98% (inactive); that for `CCc1ccccc1NC(=O)[C@@H](c1ccccc1)N1Cc2ccccc2C1=O` was 22% (inactive).

(Values after PubChem BioAssay AID463173 (ICCB-Longwood Screening Facility, Harvard Medical School, 2010).)
